From ChEMBL document CHEMBL1961873, “Compounds: GSK PKIS; Assays: Nanosyn kinase panel” (2012) come the findings set out here.

Assay [1] addresses T1, Muscle, skeletal receptor tyrosine-protein kinase (Homo sapiens) (UniProt O15146).
T1 sequence (whole entry): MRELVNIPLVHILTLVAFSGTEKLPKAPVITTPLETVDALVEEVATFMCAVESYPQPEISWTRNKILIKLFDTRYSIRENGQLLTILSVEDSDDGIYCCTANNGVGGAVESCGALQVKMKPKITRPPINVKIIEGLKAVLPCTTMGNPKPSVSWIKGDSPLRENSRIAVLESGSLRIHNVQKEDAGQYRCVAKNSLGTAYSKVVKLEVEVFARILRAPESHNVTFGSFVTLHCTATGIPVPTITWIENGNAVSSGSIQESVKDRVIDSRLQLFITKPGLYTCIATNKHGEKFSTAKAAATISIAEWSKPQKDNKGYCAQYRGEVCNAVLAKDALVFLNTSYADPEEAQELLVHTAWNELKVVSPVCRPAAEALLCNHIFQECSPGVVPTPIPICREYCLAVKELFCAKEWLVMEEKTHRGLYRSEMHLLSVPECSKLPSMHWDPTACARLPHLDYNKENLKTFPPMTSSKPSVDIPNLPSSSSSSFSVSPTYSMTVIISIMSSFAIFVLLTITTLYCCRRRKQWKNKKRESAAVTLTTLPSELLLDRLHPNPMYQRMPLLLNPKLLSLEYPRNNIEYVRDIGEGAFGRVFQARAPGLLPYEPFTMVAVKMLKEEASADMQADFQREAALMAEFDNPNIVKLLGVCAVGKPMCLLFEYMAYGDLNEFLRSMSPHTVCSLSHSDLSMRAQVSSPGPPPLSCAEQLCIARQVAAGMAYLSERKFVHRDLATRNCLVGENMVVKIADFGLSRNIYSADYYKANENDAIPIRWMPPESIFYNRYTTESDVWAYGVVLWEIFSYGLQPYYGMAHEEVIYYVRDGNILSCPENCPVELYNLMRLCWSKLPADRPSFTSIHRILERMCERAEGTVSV
The settings on record: at 1 µM.

In assay [2] the target is Platelet-derived growth factor receptor alpha (Homo sapiens) (UniProt P16234). The settings on record: at 0.1 µM.
Chain of Platelet-derived growth factor receptor alpha (Homo sapiens) (P16234 whole entry): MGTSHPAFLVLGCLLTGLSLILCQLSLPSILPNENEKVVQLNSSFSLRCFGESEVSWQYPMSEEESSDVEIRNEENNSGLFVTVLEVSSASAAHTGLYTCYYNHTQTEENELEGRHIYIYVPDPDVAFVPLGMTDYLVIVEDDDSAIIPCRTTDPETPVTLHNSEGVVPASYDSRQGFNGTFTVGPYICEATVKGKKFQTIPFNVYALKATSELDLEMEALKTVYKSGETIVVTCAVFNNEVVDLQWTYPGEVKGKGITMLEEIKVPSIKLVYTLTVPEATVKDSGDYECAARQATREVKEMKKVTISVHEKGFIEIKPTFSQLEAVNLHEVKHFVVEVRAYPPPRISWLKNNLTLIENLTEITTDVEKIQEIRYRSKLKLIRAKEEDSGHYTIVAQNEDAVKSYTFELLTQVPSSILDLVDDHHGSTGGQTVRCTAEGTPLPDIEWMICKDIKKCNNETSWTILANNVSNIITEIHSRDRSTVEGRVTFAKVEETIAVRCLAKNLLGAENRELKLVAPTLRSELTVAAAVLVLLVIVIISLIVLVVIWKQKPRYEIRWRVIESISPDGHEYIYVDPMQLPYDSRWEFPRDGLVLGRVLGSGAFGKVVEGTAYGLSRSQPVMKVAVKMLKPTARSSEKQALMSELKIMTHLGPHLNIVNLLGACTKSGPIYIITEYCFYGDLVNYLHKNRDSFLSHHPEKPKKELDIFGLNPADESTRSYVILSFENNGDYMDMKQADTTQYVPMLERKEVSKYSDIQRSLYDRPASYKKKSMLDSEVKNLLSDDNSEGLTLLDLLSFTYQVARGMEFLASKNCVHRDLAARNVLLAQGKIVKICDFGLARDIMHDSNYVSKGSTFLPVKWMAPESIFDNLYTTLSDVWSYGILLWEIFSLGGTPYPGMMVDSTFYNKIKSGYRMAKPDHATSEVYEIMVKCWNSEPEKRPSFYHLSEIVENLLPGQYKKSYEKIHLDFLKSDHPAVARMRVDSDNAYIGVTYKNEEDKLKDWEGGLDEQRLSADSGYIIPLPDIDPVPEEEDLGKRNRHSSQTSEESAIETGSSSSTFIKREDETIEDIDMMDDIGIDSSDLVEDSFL
For assay [3] the target is unchanged. The settings on record: at 1 µM.
Assay [4] concerns Platelet-derived growth factor receptor alpha (Homo sapiens), P16234 [D842V]. The settings on record: at 0.1 µM.
Chain of Platelet-derived growth factor receptor alpha (Homo sapiens), P16234 [D842V] (P16234 whole entry D842V): as the sequence (P16234 whole entry) above, with D842V counted along it
Assay [5] has the same test system. The settings on record: at 1 µM.
Assay [6] concerns Platelet-derived growth factor receptor alpha (Homo sapiens), P16234 [T674I]. The settings on record: at 0.1 µM.
Chain of Platelet-derived growth factor receptor alpha (Homo sapiens), P16234 [T674I] (P16234 whole entry T674I): as the sequence (P16234 whole entry) above, with T674I counted along it
For assay [7] the test system is unchanged. The settings on record: at 1 µM.
Assay [8] concerns Platelet-derived growth factor receptor alpha (Homo sapiens), P16234 [V561D]. The settings on record: at 0.1 µM.
Chain of Platelet-derived growth factor receptor alpha (Homo sapiens), P16234 [V561D] (P16234 whole entry V561D): as the sequence (P16234 whole entry) above, with V561D counted along it
Assay [9] has the same test system. The settings on record: at 1 µM.
For assay [10], the target named is Platelet-derived growth factor receptor beta (Homo sapiens) (UniProt P09619). The settings on record: at 0.1 µM.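 Also: reported value is the mean percent inhibition of the kinase.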
Chain of Platelet-derived growth factor receptor beta (Homo sapiens) (P09619 whole entry): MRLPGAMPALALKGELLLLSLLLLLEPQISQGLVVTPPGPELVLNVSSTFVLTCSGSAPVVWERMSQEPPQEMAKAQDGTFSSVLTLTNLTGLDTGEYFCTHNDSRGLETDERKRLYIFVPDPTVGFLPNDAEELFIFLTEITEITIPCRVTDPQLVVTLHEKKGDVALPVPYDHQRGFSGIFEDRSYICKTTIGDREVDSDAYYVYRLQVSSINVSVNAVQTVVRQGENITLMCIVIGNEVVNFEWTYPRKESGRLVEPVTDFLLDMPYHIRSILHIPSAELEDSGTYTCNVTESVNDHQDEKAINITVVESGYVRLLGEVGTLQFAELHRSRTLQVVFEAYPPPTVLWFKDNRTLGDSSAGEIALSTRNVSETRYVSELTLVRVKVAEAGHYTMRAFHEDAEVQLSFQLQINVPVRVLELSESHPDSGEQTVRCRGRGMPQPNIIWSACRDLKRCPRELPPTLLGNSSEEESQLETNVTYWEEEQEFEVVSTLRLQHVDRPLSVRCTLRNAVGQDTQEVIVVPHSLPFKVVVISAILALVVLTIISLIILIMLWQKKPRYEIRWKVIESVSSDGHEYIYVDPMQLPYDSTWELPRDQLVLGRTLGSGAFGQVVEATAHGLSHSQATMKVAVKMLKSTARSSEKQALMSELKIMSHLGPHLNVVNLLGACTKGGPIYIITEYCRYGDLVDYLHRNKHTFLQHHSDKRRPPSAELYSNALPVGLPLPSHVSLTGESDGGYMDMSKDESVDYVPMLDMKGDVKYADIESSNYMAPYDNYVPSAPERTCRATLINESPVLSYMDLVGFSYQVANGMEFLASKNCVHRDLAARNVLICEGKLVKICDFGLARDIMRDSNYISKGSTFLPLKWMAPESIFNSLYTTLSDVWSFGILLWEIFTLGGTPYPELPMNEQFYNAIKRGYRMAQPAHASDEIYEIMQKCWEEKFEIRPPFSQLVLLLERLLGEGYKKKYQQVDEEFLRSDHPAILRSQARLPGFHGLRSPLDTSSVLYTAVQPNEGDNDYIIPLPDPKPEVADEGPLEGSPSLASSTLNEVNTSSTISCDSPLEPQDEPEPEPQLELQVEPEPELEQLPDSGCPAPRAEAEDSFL

By inhibition is commonly meant the relative decrease from the control value, in per cent. Consider `NS(=O)(=O)c1ccc(Nc2ncc(-c3ccccc3)o2)cc1`, for which the inhibition in assay [1] is 12.4%; in assay [2], 7.81%; in assay [3], 34.8%; in assay [4], 1.5%; in assay [5] it was 10.2%; in [6], 14.4%. In addition, the inhibition was 65.1% in [7], 25.7% in assay [8], 50.5% in [9] and 12% in [10].

As for `CN1CCC(n2cnc(-c3ccc(F)cc3)c2-c2ccnc(Nc3ccccc3)n2)CC1`, the inhibition in [1] came out at 2.15%; in [2], 8.81%; in [3] it was 22.1%; in assay [4], 4.56%; in [5] it was 18.6%; in [6], 5.9%. Also, the inhibition in assay [7] stood at 5.98%; in [8], 5.65%; in assay [9], 15.5%; in [10] it was 7.67%.

For `COC(=O)Nc1nc2ccc(S(=O)(=O)c3ccc(NC(=O)Nc4cc(C(F)(F)F)ccc4F)cc3)cc2[nH]1`, the inhibition stood at 4.85% in assay [1]; 2.65% in [2]; 4.3% in [3]; 3.19% in assay [4]; 0.61% in assay [5]; 3.85% in assay [6]. The inhibition in assay [7] was 2.62%; in assay [8], 2.98%; in assay [9], 3.2%; in [10] it was 5.73%.

On to `c1ccc(COc2ccc(Nc3ncnc4ccc(-c5ccco5)cc34)cc2)cc1`, for which the inhibition amounted to 1.01% in [1]; 3.81% in assay [2]; 6.96% in [3]; 2.63% in assay [4]; 3.21% in assay [5]; 2.49% in assay [6]. For the same compound, the inhibition in assay [7] is 3.6%; in assay [8] it was 2.39%; in assay [9] it was 2.43%; in assay [10], -0.23%.

Regarding `c1ccc(-c2nc3n(c2-c2ccc4c(c2)OCO4)CCC3)nc1`, the inhibition in assay [1] turned out to be 2.2%; in assay [2], 3.23%; in assay [3], 7.15%; in [4], 3.87%; in [5], 2.04%; in assay [6], 2.77%. The inhibition in [7] came to 2.15%; in [8], 2.48%; in assay [9], 2.33%; in assay [10], 3.66%.

`COC(=O)c1sc(-n2cnc3cc(OC)c(OC)cc32)cc1OCc1ccccc1C(F)(F)F`: the inhibition is 48.1% in [1]; 26.1% in assay [2]; 66.3% in [3]; 18% in assay [4]; 66.5% in assay [5]; 9.67% in [6]. Further, the inhibition was found to be 44.6% in assay [7], 22.2% in assay [8], 70.6% in assay [9] and 14.9% in assay [10].

As to `COc1ccc(-c2cc(-c3c[nH]nc3-c3ccccn3)ccn2)cc1`, the inhibition was found to be 4.1% in assay [1]; 13.7% in assay [2]; 42.1% in assay [3]; 14.9% in [4]; 58.7% in [5]; 7.15% in [6]. Moreover, the inhibition in assay [7] was determined as 9.53%; in [8] it was 11.1%; in [9] it was 40.6%; in assay [10] it was 7.26%.

Turning to `COc1cc(/C=N/Nc2ncnc3[nH]ncc23)ccc1O`, the inhibition in assay [1] was determined as 22.6%; in assay [2], 27.3%; in [3] it was 72.4%; in assay [4], 28.4%; in assay [5], 80.8%; in [6] it was 3.77%. Also, the inhibition in [7] stood at 16.5%; in assay [8], 25%; in assay [9], 76.3%; in assay [10], 21.9%.

Consider `Cc1cccc2c1NC(=O)/C2=N\Nc1ccc(S(N)(=O)=O)cc1`, for which the inhibition in [1] came to 5.17%; in [2], 7.81%; in assay [3] it was 17.4%; in [4], 0.21%; in assay [5] it was 8.1%; in assay [6], 3.33%. Moreover, the inhibition in assay [7] came out at 7.27%; in assay [8], 13.4%; in assay [9] it was 41.3%; in assay [10], 2.52%.

`Fc1ccc(-c2nn3ncccc3c2-c2ccnc(Nc3ccc4c(c3)OCCO4)n2)cc1`: the inhibition turned out to be 3.55% in assay [1]; 15.1% in [2]; 54.8% in assay [3]; 12.1% in [4]; 56.1% in [5]; 5.87% in assay [6]. In addition, the inhibition in assay [7] came out at 17.9%; in assay [8] it was 21.9%; in assay [9] it was 72%; in [10] it was 29.3%.

Take `Fc1ccc(-c2cc(-c3c[nH]nc3-c3ccccn3)ccn2)cc1`: the inhibition was -0.34% in assay [1]; 5.93% in [2]; 19.8% in assay [3]; 4.02% in [4]; 21.2% in [5]; 5.49% in assay [6]. For the same compound, the inhibition was determined as 10.1% in assay [7], 4.91% in assay [8], 11.8% in [9] and 3.85% in assay [10].

Regarding `c1cc(-c2cnn3nc(N4CCOCC4)ccc23)nc(NC2CC2)n1`, the inhibition worked out at 9.05% in assay [1]; 31.9% in assay [2]; 76.8% in assay [3]; 21.2% in [4]; 75.8% in assay [5]; 2.78% in [6]. Moreover, the inhibition in assay [7] is 17.5%; in [8] it was 18.1%; in assay [9], 72.4%; in assay [10] it was 12.5%.

Turning to `CCc1nn2ncccc2c1-c1ccnc(NC2CC2)n1`, the inhibition in assay [1] was determined as 3.55%; in [2] it was 4.59%; in assay [3], 8.05%; in [4], 1.28%; in [5], 5.3%; in [6], 4.48%. The inhibition in [7] was found to be 5.6%; in assay [8], 3.69%; in [9], 5.92%; in assay [10] it was 4.03%.

As to `CC(C)(CO)CNC(=O)c1ccc2c(c1)/C(=N/Nc1ccc(S(N)(=O)=O)cc1)C(=O)N2`, the inhibition in [1] was 21.6%; in assay [2], 18.7%; in assay [3], 62.5%; in assay [4] it was 23.2%; in assay [5], 77.3%; in [6], -0.15%. Further, the inhibition in assay [7] came out at 6.93%; in assay [8], 15.7%; in assay [9], 65.4%; in [10], 38.7%.

In the case of `COc1cc2ncn(-c3cc(OCc4ccccc4C(F)(F)F)c(C(=O)N(C)C)s3)c2cc1OC`, the inhibition is 2.19% in assay [1]; 11% in [2]; 39.9% in [3]; 4.06% in assay [4]; 23.9% in assay [5]; 2.17% in assay [6]. Moreover, the inhibition worked out at 1.13% in assay [7], 5.15% in [8], 26.5% in [9] and 6.2% in assay [10].

`CS(=O)(=O)CCNCc1coc(-c2ccc3ncnc(Nc4ccc(OCc5ccccc5)cc4)c3c2)c1`: the inhibition in assay [1] was found to be 4.59%; in assay [2], 7.28%; in assay [3], 11.5%; in assay [4] it was 3.71%; in assay [5] it was 4.82%; in assay [6], 3.65%. Further, the inhibition turned out to be 6.58% in assay [7], 3.61% in assay [8], 12.8% in assay [9] and 3.03% in assay [10].

As for `Clc1ccc(-c2nn3ncccc3c2-c2ccnc(Nc3ccccc3)n2)cc1`, the inhibition in assay [1] was 1.46%; in assay [2], 6.5%; in assay [3], 31.3%; in assay [4], 6.95%; in assay [5], 18.8%; in assay [6], 3.65%. For the same compound, the inhibition in assay [7] was found to be 8.75%; in [8] it was 12.4%; in assay [9], 42%; in assay [10], 6.84%.
